Hits are enriched below; roughly 6.2% of the tested compounds scored in any of these assays.
S2 tox: cell viability loss in ATXN counter-screen; S2 cells (HEK-293 line with an ATXN2-luciferase reporter) viability, CellTiter-Fluor protease fluorescence, 24 h; Potency, µM (top dose mostly 56.7 µM), usual class: cytotoxic; 400,000 compounds, 0.49% hits; further: nearly all actives have a fitted effect of over 40% in size
KB-3-1 cytotox: kills parental KB-3-1 adenocarcinoma cells. 400,000 compounds, 1.4% hits. KB-3-1 viability, CellTiter-Glo ATP luminescence, 72 h. Potency, µM (doses to about 46.1 µM), usual class: cytotoxic; further: on the % scale 0 is the no-effect control and ±100 the full control effect; nearly all actives have a fitted effect of over 60% in size
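Multi-concentration cytotoxicity screen in KB-3-1 cells grown in DMEM lacking phenol red with 10% FBS. After 72 h at 37 °C with compound, ATP-dependent luminescence was recorded.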
KB-V1 MDR tox: kills drug-selected multidrug resistant KB-V1 cells | 400,000 compounds, 3.4% hits | Potency, µM (highest dose often 46.1 µM), most hits filed as cytotoxic | AID 1347076 | KB-V1 MDR cells viability, CellTiter-Glo, 72 h; further: on the % scale 0 is the no-effect control and ±100 the full control effect; nearly all actives have a fitted effect of over 60% in size
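KB-V1 cells (P-gp-expressing MDR subline of KB-3-1) in phenol-red-free DMEM with 10% FBS were exposed to library compounds over a concentration series for 72 h at 37 degrees C. Viability read by CellTiter-Glo luminescence; concentration-effect curves fitted after normalization.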
HT1080-NT tox: kills 2HG-producing HT-1080-NT fibrosarcoma cells; Potency, µM (top dose mostly 46.1 µM), for inactives: at the top dose activity, negative = less viability, most hits filed as cytotoxic; HT-1080-NT fibrosarcoma viability, CellTiter-Glo ATP luminescence, 48 h; AID 686970; 360,000 compounds, 1.6% hits;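 further: NT is the 2HG producing partner of a matched IDH1 knockdown line; 0% = DMSO-treated cells and -100% = media-only wells without cells; nearly all actives have a fitted effect of over 55% in size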
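HT-1080-NT fibrosarcoma cells (2HG-overproducing), 750 cells/well in RPMI with 5% FBS, dosed after 2 h and incubated 48 h at 37C. CellTiter-Glo luminescence normalized to DMSO and no-cell wells; concentration-response curves fitted and classed.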
HT1080 IDH1KD tx: toxicity to HT-1080 IDH1 knockdown cells (counter line); 360,000 compounds, 2% hits; Potency, µM (highest dose often 46.1 µM), inactives show at the highest dose activity, negative = toxicity, hits mostly cytotoxic; HT-1080 IDH1 knockdown viability, ATP luminescence, 48 h;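 further: 0% = DMSO wells and -100% = cell-free medium wells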
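After a 2 h attachment period, IDH1KD HT-1080 cells took pin-transferred compound for 48 h at 37 °C; ATP-based luminescence after 10 min room-temperature reagent incubation reported viability.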
ATXN2 expr inh: inhibitors of ATXN2 expression. HEK-293 ATXN2-luciferase reporter, luminescence, 24 h. Potency, µM (doses to about 57 µM), inactives show top-dose activity change, negative = inhibition, most hits filed as inhibitors. 360,000 compounds, 0.72% hits. AID 1745845; further: on the % scale 0 is the no-effect control and ±100 the full control effect; nearly all actives have a fitted effect of over 55% in size
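ATXN2-luciferase reporter cells (luciferase flanked by upstream and downstream ATXN2 gene portions) were treated 24 h at 37 °C with compounds at up to 57 uM. SteadyGlo luminescence gave expression; GF-AFC fluorescence gave viability.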
Numbers without * were called inactive; i = inactive; ? = inconclusive; . = no result shown; [ ] = remark or other dose. The call rests on the fitted dose curve; in most records, active means well fitted curve in the direction sought with a large enough effect; inconclusive means small, poorly fitted or top-dose-only effect, or another doubt; inactive means no such curve, though single readings can be large; an effect the other way counts as inactive or inconclusive. Potency means the concentration at half of the fitted maximal effect.

SMILES	S2 tox	KB-3-1 cytotox	KB-V1 MDR tox	HT1080-NT tox	HT1080 IDH1KD tx	ATXN2 expr inh
CCOC(=O)c1cc(S(=O)(=O)Nc2ccc(OC)c(Cl)c2)[nH]n1	i	i	?	.	.	0%
O=C(OCc1ccc(Br)cc1)c1ccncc1	i	i	i	-1%	9%	.
CCN1CCN(c2ccc(NC(=O)c3cccc(OCc4ccccc4)c3)cc2)CC1	i	?	?	-24%	?	-1%
CS(=O)(=O)N(CC(=O)Nc1ccc2c(c1)OCO2)c1ccc(Cl)cc1	i	i	23µM*	-3%	-1%	19%
CN(C)c1ccc(/C=N/NC(=O)CNC(=O)c2ccncc2)cc1	i	i	i	9%	17%	1%
COc1ccc(CCN2C(=O)N(c3ccc(F)cc3)C(=O)C2CC(=O)Nc2ccc(OC)cc2)cc1 (centres undefined)	?	i	i	.	.	-6%
Cc1ccc(/C=C2/Sc3ccccc3N(CC(=O)NCCCOC(C)C)C2=O)cc1	i	i	23µM*	15%	17%	-9%
CCCCCn1c(=O)[nH]c2cc(C(=O)Nc3cc(OC)cc(OC)c3)ccc2c1=O	i	i	i	.	.	-2%
S=C(NCCN1CCOCC1)N/N=C/c1cccs1	5µM*	i	i	3%	16%	.
COc1ccc(Cl)cc1NC(=O)CN(C)CC(=O)N1CC(=O)Nc2ccccc21	i	i	i	-14%	-11%	-4%
O=S(=O)(c1ccccc1S(=O)(=O)N1CCCCC1)N1CCCCC1	i	i	15µM*	?	-22%	12%
COc1ccc(C(=O)NCCN(C)C)c2nc3ccccc3cc12	?	?	8.2µM*	?	21µM*	3.4µM*
CCCCCCC[n+]1ccc(/C=C/c2c(C)[nH]c3ccccc23)cc1	.	0.65µM*	i	.	.	.
Cc1cccc(OCc2ccc(-c3nc(C#N)c(NCc4cccnc4)o3)o2)c1	22µM*	i	i	.	.	28µM*
C=CC[C@@H](CC(=O)N(CCO)Cc1ccccc1)C(=O)NC[C@H](OC(=O)[C@@H](CC=C)Cc1ccc(F)cc1)c1ccccc1	20µM*	?	16µM*	?	?	?
Cc1c(C(=O)NCc2cccc([N+](=O)[O-])c2)sc(=O)n1Cc1ccc(F)cc1	i	i	?	-12%	-5%	-19%
CC(C)N(C(=O)Cn1c(-c2ccccc2Cl)nc2ccccc21)c1ccccc1	i	i	10µM*	-3%	0%	3%
OC(CNc1ccnc2cc(Cl)ccc12)CNC1CCCCC1 (centres undefined)	.	?	?	21µM*	21µM*	32µM*
Cc1cccc2cc(CN(Cc3ccco3)C(=O)c3cccs3)c(=O)[nH]c12	i	?	i	0%	2%	-8%
CCc1ccc2nc(SCC(=O)N3CC(=O)Nc4ccccc43)c(C#N)cc2c1	?	5.2µM*	6.5µM*	?	5.8µM*	4%
Cc1ccc(Cl)cc1Nc1nc2ccccc2n2c(C)nnc12	i	i	?	.	.	6%
O=C1c2cccc3cccc(c23)C(=O)N1CC1CCN(CC(O)COCc2ccc3c(c2)OCO3)CC1 (centres undefined)	?	?	?	21µM*	21µM*	-28%
CN1/C(=C/c2cc[n+](C)c3ccccc23)C=Cc2ccccc21	?	6.5µM*	i	7.3µM*	5.8µM*	3.8µM*
CSc1oc(-c2ccccc2)nc1S(=O)(=O)c1ccc(C)cc1	i	i	21µM*	6%	-18%	-2%
CCOc1ccc(S(=O)(=O)Nc2cc(C)ccn2)c2ccccc12	i	?	18µM*	2%	-6%	-12%
CCc1nn2c(-c3ccco3)ccnc2c1-c1ccccc1	i	i	i	.	.	19%
